{
  "source": "paper PMC12864922",
  "about": "“TDP-43 directly inhibits mRNA accumulation in neurites through modulation of mRNA stability”",
  "binders": {"B1": {"name": "ENSMUSG00000061578.285|Ksr2 (ssRNA)", "RNA": "GGGAGUUCUACAGUCCGACGAUCGCUUCGAUAUCCGCAUGCUAGGAUAUAUCUCUGUGGCCAGGGCUGGACUGAGACUGACCCCCUCCUACUAAGCAUCUUAGAGUUUCUCUUUUCUCUUUAAUUGCAUCAGGACCCCUUUGGUCCAUGUACCCCGGUCUCUGUCACAUGCCUUUGUAUCUUGGAGGAAGUAAGAGAGGAGAGAGCCAGGGAGGGCUGAAGCUCUGGGACCCUGAAGUGUCCCCCGGGAACUGGGACUCACUCAUCUUCUCCUGUUUGUAGCUCAAUGACCCAGUGGGUCACACUCUUGCGGUCGCACUAGUGUGGAAUUCUCGGGUGUCAAGG"}, "B2": {"name": "ENSMUSG00000029028.201|Lrrc47 (ssRNA)", "RNA": "GGGAGUUCUACAGUCCGACGAUCGCUUCGAUAUCCGCAUGCUAAGCACACAGCUGCCAUCCCUCGAGCCACAGUGCCUGGUCCUAAGGACCCAGCAGCUGCACAGAGGACUUGGUGGCCCCGUGCCUUGCCAUCUGGCUGAGAAGAGAACCAGACCCUCAGCCUUCCCCCUCGACACCUUCUCGUUGGUGACCUCUGACCUUAAAGGACCAUUUCUACCUUCUGUAAAAGAACACCUGUUUGGGGUUGCGUGCGGCUUUCAUCCUAAGGCCGUGCGAGAGCCGUUAGCUGUCAGAACUAGUGACUCUUGCGGUCGCACUAGUGUGGAAUUCUCGGGUGUCAAGG"}, "B3": {"name": "ENSMUSG00000028439.16|Fam219a (ssRNA)", "RNA": "GGGAGUUCUACAGUCCGACGAUCGCUUCGAUAUCCGCAUGCUAAUUCAGUAGUGGGCGGGGUCGCCGCGGUGCACGGGGCGCUGACCUGGGCCCGGUGGGAUGCAGCAGGAGAGACCCCUACCCUGCUGGUCCACUGGUCCCCAGCCCCGCGCCUCUUAGAGCCGCCAACCUCGUAACAGUCAUUGCUUCCUCCUAUGGUAGGACGUGUACCUCUGUGUGUUCAAGGAGCCGGAGAAACCAAAACCGGGUCUGUCUCCAGCCCCGGGGCUGAGGAGGGGUGGGCACUGUUUGUUCGGUUACUUCUCUUGCGGUCGCACUAGUGUGGAAUUCUCGGGUGUCAAGG"}, "B4": {"name": "ENSMUSG00000031028.682|Tub|139:143;183:187;256:260 (ssRNA)", "RNA": "GGGAGUUCUACAGUCCGACGAUCGCUUCGAUAUCCGCAUGCUACUAUUUUGGAGUGGUCAGACAUUUUAUUUUUGUUCAAAAUUAUCUGGAGUUUUAGACAAACUUGCAAAACUGUGCUUUUAUUAAGUGACUUUUUGAAUAAACUUUUUGGUAUUCUGAAGCAAAUGUAUUUAUUUAUUGCAUACUGCAAUGACAAACUUGGUAUUUUCCCAUAAUGACAUUAUCAUACUUGUAGAAUUUAGUGUUUGUCUAAGUACAGACAUGUAUCAACACAUUAAACUUGAACUGUUUGACGGCACACACUCUUGCGGUCGCACUAGUGUGGAAUUCUCGGGUGUCAAGG"}, "B5": {"name": "ENSMUSG00000090935.52|Synj2bp (ssRNA)", "RNA": "GGGAGUUCUACAGUCCGACGAUCGCUUCGAUAUCCGCAUGCUAGUGUCCCUGAGAGUACAGCACAGGUUACCAGUGCAGAAUGGACCUAUAGUACAUCGAGGUGAAGGAGAGCCAAGUGGAGUUCCUGUAGCUAUGGUGCUGCUACCAGUGUUUGCCCUCACCAUGGUAGCAGUUUGGGCCUUCGUGAGAUACCGAAAGCAGCUUUGAAAUGCUUGCUGUCUUCCAGUGUGUCCAAUGAACUCUCUCUCUCACUCACCAUCUCUGACAUCCUCCCAUAUUCUUUCUCCUCCACAUAGCCAAUACUCUUGCGGUCGCACUAGUGUGGAAUUCUCGGGUGUCAAGG"}, "B6": {"name": "ENSMUSG00000061578.273|Ksr2 (ssRNA)", "RNA": "GGGAGUUCUACAGUCCGACGAUCGCUUCGAUAUCCGCAUGCUAGGCCCUGGGCUCCAGAGUCGCUGAAGACCACUCUCCACAGCAGCUGUAACCCCAUCUAACAAGCCCUGUUCUGGAUAUAUCUCUGUGGCCAGGGCUGGACUGAGACUGACCCCCUCCUACUAAGCAUCUUAGAGUUUCUCUUUUCUCUUUAAUUGCAUCAGGACCCCUUUGGUCCAUGUACCCCGGUCUCUGUCACAUGCCUUUGUAUCUUGGAGGAAGUAAGAGAGGAGAGAGCCAGGGAGGGCUGAAGCUCUGGGACCCUCUUGCGGUCGCACUAGUGUGGAAUUCUCGGGUGUCAAGG"}, "B7": {"name": "ENSMUSG00000058297.285|Spock2|1:12;131:136 (ssRNA)", "RNA": "GGGAGUUCUACAGUCCGACGAUCGCUUCGAUAUCCGCAUGCUAACACACACACACAGAGAGAGAGAGAGAGAGAGAGAGAGAGAGAGAGAGAAAGAGAGAGAGAAUGAGAGAGAAUGAGAGAGAGAAUACCCGAGGGCCACCCUGAUGCCCAGGAAGAGUGAGGGCAGCCCCCACACACGUGGAAGAGGCUGGGCAGCUAGCUACUGGGGACCUUGUGCUGAGGCUUCCAGGACAAAGCCCCAGUCUGGCUCUCCCCCAGCCUCUCAGGGGCACUGGCUGGUCACAUCCACUGAGUAUUGAUCCUCUUGCGGUCGCACUAGUGUGGAAUUCUCGGGUGUCAAGG"}, "B8": {"name": "ENSMUSG00000058297.284|Spock2|1:18;137:142 (ssRNA)", "RNA": "GGGAGUUCUACAGUCCGACGAUCGCUUCGAUAUCCGCAUGCUAACACACACACACACACACAGAGAGAGAGAGAGAGAGAGAGAGAGAGAGAGAGAGAAAGAGAGAGAGAAUGAGAGAGAAUGAGAGAGAGAAUACCCGAGGGCCACCCUGAUGCCCAGGAAGAGUGAGGGCAGCCCCCACACACGUGGAAGAGGCUGGGCAGCUAGCUACUGGGGACCUUGUGCUGAGGCUUCCAGGACAAAGCCCCAGUCUGGCUCUCCCCCAGCCUCUCAGGGGCACUGGCUGGUCACAUCCACUGAGUACUCUUGCGGUCGCACUAGUGUGGAAUUCUCGGGUGUCAAGG"}, "B9": {"name": "ENSMUSG00000058297.297|Spock2|59:64 (ssRNA)", "RNA": "GGGAGUUCUACAGUCCGACGAUCGCUUCGAUAUCCGCAUGCUAUGAGAGAGAGAAUACCCGAGGGCCACCCUGAUGCCCAGGAAGAGUGAGGGCAGCCCCCACACACGUGGAAGAGGCUGGGCAGCUAGCUACUGGGGACCUUGUGCUGAGGCUUCCAGGACAAAGCCCCAGUCUGGCUCUCCCCCAGCCUCUCAGGGGCACUGGCUGGUCACAUCCACUGAGUAUUGAUCGGUUGGACUUUAGGGAAGAGCCUCCUCCUUCCCAUUCCUUUCUGCCACCCUGGAAUGGCCACCUUAAUCGUCCUCUUGCGGUCGCACUAGUGUGGAAUUCUCGGGUGUCAAGG"}, "B10": {"name": "ENSMUSG00000058297.286|Spock2|1:6;125:130 (ssRNA)", "RNA": "GGGAGUUCUACAGUCCGACGAUCGCUUCGAUAUCCGCAUGCUAACACACAGAGAGAGAGAGAGAGAGAGAGAGAGAGAGAGAGAGAAAGAGAGAGAGAAUGAGAGAGAAUGAGAGAGAGAAUACCCGAGGGCCACCCUGAUGCCCAGGAAGAGUGAGGGCAGCCCCCACACACGUGGAAGAGGCUGGGCAGCUAGCUACUGGGGACCUUGUGCUGAGGCUUCCAGGACAAAGCCCCAGUCUGGCUCUCCCCCAGCCUCUCAGGGGCACUGGCUGGUCACAUCCACUGAGUAUUGAUCGGUUGGCUCUUGCGGUCGCACUAGUGUGGAAUUCUCGGGUGUCAAGG"}},
  "note": "The full ranking holds about 9,900 sequences; the median of “r (bound/input frequency ratio)” is about 0.7, and the highest 2% start at about 6.5. The sample as a whole holds a higher share of the highest values than the screen did.",
  "data": [
    {"target": "TDP-43 (Homo sapiens, UniProt Q13148 1-414)", "sequence (Q13148 whole entry)": "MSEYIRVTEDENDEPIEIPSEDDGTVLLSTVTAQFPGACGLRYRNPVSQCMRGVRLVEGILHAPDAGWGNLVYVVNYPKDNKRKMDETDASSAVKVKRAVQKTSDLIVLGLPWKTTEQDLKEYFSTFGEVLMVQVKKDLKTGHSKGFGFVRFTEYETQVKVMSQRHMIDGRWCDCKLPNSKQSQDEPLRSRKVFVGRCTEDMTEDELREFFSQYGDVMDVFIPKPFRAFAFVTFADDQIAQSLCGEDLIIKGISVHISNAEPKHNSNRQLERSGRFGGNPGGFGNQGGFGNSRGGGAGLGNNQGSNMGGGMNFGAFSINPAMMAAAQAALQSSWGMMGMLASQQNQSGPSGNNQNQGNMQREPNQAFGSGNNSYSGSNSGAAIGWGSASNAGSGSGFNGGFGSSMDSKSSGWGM", "assay": "RNA Bind-n-Seq with designed 260-mer pool; 25 mM Tris-HCl, 150 mM KCl, 3 mM MgCl2, BSA (printed 500 mg/mL), 20 units/mL SUPERase IN; pH not stated; 500 nM RNA pool, 1 h, 4 C; TDP-43 5, 50, 500 nM; high values mean tight binding", "conditions": "protein: recombinant; tags: SBP (GST cleaved off with PreScission; pGEX-GST-SBP)", "how_it_was_run": "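The incubation lasted 1 h at 4 °C and used 500 nM of an in vitro-transcribed 260-nt 3′ UTR oligo pool with recombinant SBP-tagged TDP-43 at 5, 50 or 500 nM immobilized on streptavidin beads. It took place in 25 mM Tris-HCl, 150 mM KCl, 3 mM MgCl2, BSA and SUPERase IN. Bound RNA was washed, eluted with biotin, converted to cDNA, PCR-amplified and sequenced to give R, each oligo's normalized abundance in the bound sample divided by that in input. Two independent protein batches provided the duplicates.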", "values": [
      {"binder": "B1", "binding signal": "0.368 R (bound/input frequency ratio)"},
      {"binder": "B2", "binding signal": "0.156 R (bound/input frequency ratio)"},
      {"binder": "B3", "binding signal": "0.466 R (bound/input frequency ratio)"},
      {"binder": "B4", "binding signal": "0.0217 R (bound/input frequency ratio)"},
      {"binder": "B5", "binding signal": "1.19 R (bound/input frequency ratio)"},
      {"binder": "B6", "binding signal": "0.384 R (bound/input frequency ratio)"},
      {"binder": "B7", "binding signal": "7.3 R (bound/input frequency ratio)"},
      {"binder": "B8", "binding signal": "8.98 R (bound/input frequency ratio)"},
      {"binder": "B9", "binding signal": "6.44 R (bound/input frequency ratio)"},
      {"binder": "B10", "binding signal": "6.42 R (bound/input frequency ratio)"}
    ]}
  ]
}
